Data taken from PubChem BioAssay AID2283170 (EPA ToxCast).
Records with an inconclusive call do not appear. The source made the active and inactive calls. Rule for the calls: active = hit-call score of the fitted dose curve at least 0.9, where 1 is the maximum; inconclusive = response in the unintended direction; inactive = score below 0.9.

What follows are compounds tested against human Lymphocyte-cell Factor Kinase (Lck), LCK (gene 3932) (UniProt P06239) (assay: NVS_ENZ_hLck: NovaScreen (NVS) Enzymatic Assay for human Lymphocyte-cell Factor Kinase (Lck)).
human Lymphocyte-cell Factor Kinase (Lck), LCK (gene 3932), sequence (P06239 whole entry, looked up): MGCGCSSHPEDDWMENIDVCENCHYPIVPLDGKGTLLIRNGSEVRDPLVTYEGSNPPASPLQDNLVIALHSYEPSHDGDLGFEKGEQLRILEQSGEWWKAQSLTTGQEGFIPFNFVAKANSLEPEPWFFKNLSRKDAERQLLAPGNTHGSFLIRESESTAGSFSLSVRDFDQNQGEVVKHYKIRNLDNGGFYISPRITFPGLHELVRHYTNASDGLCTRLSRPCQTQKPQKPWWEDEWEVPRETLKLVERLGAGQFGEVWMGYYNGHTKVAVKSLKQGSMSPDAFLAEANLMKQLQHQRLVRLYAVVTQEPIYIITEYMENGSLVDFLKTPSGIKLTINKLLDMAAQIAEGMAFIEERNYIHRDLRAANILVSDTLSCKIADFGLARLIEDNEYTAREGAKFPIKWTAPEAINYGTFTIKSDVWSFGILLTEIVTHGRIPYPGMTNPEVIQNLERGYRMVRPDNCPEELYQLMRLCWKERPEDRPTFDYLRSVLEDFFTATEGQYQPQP
Method: NVS_ENZ_hLck is a biochemical, single-readout assay that uses extracted gene-proteins in a cell-free assay. Measurements were taken 1 hour after chemical dosing in a 384-well plate.NVS_ENZ_hLck is one of one assay component(s) measured or calculated from the NVS_ENZ_hLck assay. It is designed to make measurements of enzyme activity, a form of enzyme reporter, as detected with fluorescence intensity signals by Fluorescence and electrophoretic mobility shift technology.Data from the assay component NVS_ENZ_hLck was analyzed into 1 assay endpoint. This assay endpoint, NVS_ENZ_hLck, was analyzed in the positive analysis fitting direction relative to DMSO as the negative control and baseline of activity. Using a type of enzyme reporter, loss-of-signal activity can be used to understand changes in the enzymatic activity as they relate to the gene LCK. Furthermore, this assay endpoint can be referred to as a primary readout, because this assay has produced […] where this one serves a enzymatic activity function. To generalize the intended target to other relatable targets, this assay endpoint is annotated to the kinase intended target family, where the subfamily is non-receptor tyrosine kinase.
Binding assays used specific radioligands (tritiated, iodinated) with non-radioactive competitive displacement ligands in agonist or antagonist protocols (as indicated) and various reference compounds and inhibitors to titrate specific binding to receptors and transporters. Most enzyme assays (CYPs, kinases, phosphatases, proteases, HDACs) used recombinant protein and specific substrates (fluorescence mostly, some colorimetric and radioactive) and inhibitors, followed by a biochemical separation of substrate and product. All assays for the biochemical HTS were initially run in duplicate at a single concentration (10 uM for CYP450 assays and 25 uM for all others). Assay-chemical combinations meeting a pre-defined threshold (e.g., 30% inhibition and other criteria defined below) were then run in singleton concentration-response format with maximum concentration of 20 uM for CYPs and 50 uM for all others. Each assay was run with positive and negative controls, and concurrent controls on every plate. The follow-up (secondary) screen tested active chemical-pairs in concentration series, as well as a few additional assays not tested in the primary screen, some selected negative inactives, and several cases re-run in the concentration series for confirmatory purposes.

| Compound | outcome | AC50 |
| --- | --- | --- |
| c1ccc2[nH]c(-c3cscn3)nc2c1 | inactive |  |
| O=C(Nc1ccc([N+](=O)[O-])cc1Cl)c1cc(Cl)ccc1O | inactive |  |
| S=C([S-])NCCNC(=S)[S-].[Mn+2] | inactive |  |
| c1ccc(Nc2ccccc2)cc1 |  | 10.6 µM (active) |
